From ChEMBL document CHEMBL2218924, “A broad activity screen in support of a chemogenomic map for kinase signalling research and drug discovery” (Biochem J, 2013) come the findings set out here.

The structures appear in SMILES notation.

In test [1] the target is T1, Mitogen-activated protein kinase kinase kinase 7 (Homo sapiens) (UniProt O43318).
T1 sequence (whole entry): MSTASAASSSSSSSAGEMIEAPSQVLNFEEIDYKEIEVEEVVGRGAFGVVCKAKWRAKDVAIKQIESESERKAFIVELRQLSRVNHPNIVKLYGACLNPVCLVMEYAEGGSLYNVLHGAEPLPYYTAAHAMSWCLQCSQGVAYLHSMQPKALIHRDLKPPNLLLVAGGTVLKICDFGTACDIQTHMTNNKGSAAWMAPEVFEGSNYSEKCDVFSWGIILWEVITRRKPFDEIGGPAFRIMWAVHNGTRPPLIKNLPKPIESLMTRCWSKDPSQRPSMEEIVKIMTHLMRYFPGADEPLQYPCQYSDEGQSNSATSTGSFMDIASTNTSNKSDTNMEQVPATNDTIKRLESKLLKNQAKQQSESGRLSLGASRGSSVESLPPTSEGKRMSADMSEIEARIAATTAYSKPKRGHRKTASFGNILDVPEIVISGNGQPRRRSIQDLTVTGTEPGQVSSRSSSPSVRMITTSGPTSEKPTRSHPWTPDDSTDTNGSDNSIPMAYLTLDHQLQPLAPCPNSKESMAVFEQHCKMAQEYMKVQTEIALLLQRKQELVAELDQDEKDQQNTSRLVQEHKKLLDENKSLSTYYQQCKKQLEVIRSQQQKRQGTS
The following applies: at 1 µM.

Test [2] deals with T1, Mitogen-activated protein kinase kinase kinase 7 (Homo sapiens). The following applies: at 10 µM.
Test [3] has as its target T2, Serine/threonine-protein kinase TAO1 (Homo sapiens) (UniProt Q7L7X3).
T2 sequence (whole entry): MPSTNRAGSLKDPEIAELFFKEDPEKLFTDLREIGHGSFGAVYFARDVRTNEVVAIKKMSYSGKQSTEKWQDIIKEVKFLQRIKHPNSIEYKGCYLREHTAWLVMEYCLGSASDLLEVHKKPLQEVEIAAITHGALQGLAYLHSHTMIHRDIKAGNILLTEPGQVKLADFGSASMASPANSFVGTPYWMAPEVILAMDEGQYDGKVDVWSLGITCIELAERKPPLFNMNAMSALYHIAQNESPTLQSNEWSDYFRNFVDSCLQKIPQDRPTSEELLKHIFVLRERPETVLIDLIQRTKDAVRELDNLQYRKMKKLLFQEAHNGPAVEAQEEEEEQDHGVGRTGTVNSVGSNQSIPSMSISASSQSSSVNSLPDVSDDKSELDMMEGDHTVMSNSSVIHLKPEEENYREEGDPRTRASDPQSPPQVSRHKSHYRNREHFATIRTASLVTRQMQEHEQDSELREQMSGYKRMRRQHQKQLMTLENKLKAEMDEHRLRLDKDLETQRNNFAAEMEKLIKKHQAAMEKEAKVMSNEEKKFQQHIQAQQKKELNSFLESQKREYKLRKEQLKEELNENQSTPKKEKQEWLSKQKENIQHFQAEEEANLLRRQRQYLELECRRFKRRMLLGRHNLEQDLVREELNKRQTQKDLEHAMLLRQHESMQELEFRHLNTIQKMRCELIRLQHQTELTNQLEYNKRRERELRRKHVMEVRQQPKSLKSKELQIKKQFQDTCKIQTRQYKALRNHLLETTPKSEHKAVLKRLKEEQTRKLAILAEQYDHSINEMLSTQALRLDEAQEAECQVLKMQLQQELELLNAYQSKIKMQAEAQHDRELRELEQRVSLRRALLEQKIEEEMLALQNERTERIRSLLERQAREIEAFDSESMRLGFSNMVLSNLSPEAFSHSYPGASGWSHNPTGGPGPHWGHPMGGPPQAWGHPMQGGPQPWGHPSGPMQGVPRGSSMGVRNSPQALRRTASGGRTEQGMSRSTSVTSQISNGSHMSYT
The following applies: at 1 µM.

For test [4], the target named is T2, Serine/threonine-protein kinase TAO1 (Homo sapiens). The following applies: at 10 µM.
Test [5] deals with T3, Serine/threonine-protein kinase TAO2 (Homo sapiens) (UniProt Q9UL54).
T3 sequence (whole entry): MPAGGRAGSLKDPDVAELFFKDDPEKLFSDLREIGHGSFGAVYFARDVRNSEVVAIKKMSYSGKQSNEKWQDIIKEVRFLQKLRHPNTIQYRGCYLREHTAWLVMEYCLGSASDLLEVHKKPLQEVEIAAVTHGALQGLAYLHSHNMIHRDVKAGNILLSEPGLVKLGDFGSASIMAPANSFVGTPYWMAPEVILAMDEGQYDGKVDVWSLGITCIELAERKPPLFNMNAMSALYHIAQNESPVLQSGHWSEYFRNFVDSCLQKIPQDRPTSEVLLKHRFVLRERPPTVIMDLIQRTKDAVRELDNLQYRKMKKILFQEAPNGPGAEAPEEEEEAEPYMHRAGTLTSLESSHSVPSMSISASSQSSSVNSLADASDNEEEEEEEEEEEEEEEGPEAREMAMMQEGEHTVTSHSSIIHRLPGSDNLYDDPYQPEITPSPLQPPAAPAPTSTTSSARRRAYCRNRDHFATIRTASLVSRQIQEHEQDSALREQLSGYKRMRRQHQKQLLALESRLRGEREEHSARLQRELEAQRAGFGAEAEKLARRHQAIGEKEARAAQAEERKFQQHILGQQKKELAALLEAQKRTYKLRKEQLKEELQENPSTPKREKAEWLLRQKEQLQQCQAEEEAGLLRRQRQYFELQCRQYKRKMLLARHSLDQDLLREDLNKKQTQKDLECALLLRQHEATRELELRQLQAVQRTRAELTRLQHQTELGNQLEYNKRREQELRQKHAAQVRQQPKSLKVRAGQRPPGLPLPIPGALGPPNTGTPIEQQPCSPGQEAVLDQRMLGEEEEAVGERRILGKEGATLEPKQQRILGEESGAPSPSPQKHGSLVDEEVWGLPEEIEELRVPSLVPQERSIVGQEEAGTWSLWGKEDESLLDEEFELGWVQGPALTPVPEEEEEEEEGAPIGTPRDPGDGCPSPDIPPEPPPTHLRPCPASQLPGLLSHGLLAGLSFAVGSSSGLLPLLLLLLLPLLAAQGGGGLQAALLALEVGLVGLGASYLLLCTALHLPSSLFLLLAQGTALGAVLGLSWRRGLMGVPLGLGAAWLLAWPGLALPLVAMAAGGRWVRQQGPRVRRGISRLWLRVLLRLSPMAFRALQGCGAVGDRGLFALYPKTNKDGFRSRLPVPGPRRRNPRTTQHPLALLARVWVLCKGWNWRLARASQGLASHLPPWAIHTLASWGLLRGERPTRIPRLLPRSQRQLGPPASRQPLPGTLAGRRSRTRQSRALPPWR
The conditions noted are these: at 10 µM.

In test [6] the target is T4, Serine/threonine-protein kinase TAO3 (Homo sapiens) (UniProt Q9H2K8).
T4 sequence (whole entry): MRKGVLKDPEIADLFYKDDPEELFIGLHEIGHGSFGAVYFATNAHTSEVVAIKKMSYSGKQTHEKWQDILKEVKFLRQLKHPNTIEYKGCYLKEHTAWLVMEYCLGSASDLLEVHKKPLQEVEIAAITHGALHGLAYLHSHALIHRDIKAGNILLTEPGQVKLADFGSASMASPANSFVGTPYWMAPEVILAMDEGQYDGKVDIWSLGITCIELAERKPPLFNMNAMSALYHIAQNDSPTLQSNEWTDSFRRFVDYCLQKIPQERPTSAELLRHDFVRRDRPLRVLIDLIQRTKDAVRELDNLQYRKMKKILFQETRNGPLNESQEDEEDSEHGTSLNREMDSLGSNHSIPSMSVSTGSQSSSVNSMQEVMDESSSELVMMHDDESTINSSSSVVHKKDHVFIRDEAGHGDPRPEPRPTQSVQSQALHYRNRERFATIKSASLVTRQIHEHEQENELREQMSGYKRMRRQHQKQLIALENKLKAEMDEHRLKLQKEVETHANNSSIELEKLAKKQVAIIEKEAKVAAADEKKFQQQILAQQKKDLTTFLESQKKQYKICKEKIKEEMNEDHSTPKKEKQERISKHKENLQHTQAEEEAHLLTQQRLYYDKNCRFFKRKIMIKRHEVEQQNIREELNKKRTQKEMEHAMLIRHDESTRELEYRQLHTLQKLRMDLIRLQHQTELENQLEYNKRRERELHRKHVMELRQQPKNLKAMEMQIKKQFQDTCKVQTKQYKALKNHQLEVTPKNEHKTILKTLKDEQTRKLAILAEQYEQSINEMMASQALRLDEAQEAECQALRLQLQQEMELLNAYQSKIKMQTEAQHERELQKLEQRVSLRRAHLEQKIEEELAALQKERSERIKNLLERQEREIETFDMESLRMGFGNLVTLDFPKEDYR
The conditions noted are these: at 1 µM.

Test [7] addresses T4, Serine/threonine-protein kinase TAO3 (Homo sapiens). The conditions noted are these: at 10 µM.
Test [8] deals with T5, Serine/threonine-protein kinase TBK1 (Homo sapiens) (UniProt Q9UHD2).
T5 sequence (whole entry): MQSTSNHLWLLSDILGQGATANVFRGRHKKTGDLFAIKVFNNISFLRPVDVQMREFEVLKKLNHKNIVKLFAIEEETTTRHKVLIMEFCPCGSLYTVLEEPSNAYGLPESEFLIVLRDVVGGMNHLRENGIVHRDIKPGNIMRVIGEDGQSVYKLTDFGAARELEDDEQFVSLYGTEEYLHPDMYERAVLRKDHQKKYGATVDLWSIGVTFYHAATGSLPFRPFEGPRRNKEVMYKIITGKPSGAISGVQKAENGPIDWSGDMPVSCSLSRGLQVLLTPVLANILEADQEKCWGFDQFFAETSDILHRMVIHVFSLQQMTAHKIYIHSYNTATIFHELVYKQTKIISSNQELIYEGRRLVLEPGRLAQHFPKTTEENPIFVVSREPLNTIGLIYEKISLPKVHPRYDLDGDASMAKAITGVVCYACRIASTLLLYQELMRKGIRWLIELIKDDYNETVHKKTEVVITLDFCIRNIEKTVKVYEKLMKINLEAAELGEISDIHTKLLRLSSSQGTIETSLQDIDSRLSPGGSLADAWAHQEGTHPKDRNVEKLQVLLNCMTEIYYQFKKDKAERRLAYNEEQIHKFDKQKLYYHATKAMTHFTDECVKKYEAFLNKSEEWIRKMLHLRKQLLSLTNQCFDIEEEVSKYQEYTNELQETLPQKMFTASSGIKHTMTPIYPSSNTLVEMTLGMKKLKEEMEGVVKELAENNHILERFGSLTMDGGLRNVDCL
The conditions noted are these: at 1 µM.

Test [9] concerns the target T5, Serine/threonine-protein kinase TBK1 (Homo sapiens). The conditions noted are these: at 10 µM.
In test [10] the target is T6, TGF-beta receptor type-1 (Homo sapiens) (UniProt P36897).
T6 sequence (whole entry): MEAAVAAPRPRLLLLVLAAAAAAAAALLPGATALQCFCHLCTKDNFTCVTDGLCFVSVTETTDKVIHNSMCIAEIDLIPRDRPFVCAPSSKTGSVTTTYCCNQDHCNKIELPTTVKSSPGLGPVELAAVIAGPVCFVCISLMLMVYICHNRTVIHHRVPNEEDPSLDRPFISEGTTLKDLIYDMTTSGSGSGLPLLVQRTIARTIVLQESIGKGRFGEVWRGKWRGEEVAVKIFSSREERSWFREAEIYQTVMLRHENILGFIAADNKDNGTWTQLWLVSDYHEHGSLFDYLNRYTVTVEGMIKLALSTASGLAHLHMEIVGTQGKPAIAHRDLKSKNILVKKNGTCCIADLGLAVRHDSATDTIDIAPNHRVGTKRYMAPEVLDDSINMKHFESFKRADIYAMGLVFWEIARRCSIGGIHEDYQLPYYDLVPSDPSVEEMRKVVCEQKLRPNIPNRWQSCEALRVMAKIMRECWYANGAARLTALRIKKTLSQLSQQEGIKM
The following applies: at 1 µM.

Test [11] concerns the target T6, TGF-beta receptor type-1 (Homo sapiens). The following applies: at 10 µM.
In test [12] the target is Insulin-like growth factor 1 receptor (Homo sapiens) (UniProt P08069). The following applies: at 1 µM.
Test [13] shares this target. The conditions noted are these: at 10 µM.

Chain of Insulin-like growth factor 1 receptor (Homo sapiens) (P08069 31-736 limits assumed): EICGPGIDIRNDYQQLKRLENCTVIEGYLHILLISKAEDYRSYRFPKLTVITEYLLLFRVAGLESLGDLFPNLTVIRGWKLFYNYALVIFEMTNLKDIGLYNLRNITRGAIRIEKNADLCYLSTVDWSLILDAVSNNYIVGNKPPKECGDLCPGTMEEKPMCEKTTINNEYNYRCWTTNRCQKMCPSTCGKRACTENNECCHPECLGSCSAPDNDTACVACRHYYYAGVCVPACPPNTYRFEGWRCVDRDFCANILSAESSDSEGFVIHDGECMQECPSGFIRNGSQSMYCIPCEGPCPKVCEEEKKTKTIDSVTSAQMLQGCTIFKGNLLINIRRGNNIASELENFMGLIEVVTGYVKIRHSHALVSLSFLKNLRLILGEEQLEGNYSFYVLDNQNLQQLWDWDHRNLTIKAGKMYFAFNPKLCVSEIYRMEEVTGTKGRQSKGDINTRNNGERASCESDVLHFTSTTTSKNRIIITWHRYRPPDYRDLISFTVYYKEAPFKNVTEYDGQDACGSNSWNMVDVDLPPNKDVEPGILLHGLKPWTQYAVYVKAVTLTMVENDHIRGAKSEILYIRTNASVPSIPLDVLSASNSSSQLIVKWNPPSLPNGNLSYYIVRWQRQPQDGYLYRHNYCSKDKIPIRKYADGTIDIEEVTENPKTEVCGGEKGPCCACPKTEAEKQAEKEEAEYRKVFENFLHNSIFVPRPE
Chain of Insulin-like growth factor 1 receptor (Homo sapiens) (P08069 741-1367 limits assumed): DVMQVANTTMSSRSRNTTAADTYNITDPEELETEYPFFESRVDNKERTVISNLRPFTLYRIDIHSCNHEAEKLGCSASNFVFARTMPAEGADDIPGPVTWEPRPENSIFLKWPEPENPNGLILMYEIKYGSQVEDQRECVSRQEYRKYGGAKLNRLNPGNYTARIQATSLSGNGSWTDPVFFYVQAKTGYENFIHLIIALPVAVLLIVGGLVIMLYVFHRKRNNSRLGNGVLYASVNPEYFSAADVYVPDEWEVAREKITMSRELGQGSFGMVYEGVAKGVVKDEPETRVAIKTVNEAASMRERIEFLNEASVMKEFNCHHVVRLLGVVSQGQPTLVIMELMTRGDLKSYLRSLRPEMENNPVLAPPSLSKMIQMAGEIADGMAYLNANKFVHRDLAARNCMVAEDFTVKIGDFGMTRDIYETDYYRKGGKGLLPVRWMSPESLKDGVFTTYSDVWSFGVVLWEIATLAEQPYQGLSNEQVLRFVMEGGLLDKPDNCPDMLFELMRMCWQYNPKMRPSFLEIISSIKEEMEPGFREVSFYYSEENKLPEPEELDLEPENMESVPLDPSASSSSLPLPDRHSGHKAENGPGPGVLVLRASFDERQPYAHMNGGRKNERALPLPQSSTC

As for `Cc1cccc(-c2[nH]c(C(C)(C)C)nc2-c2ccc3c(c2)OCO3)n1`, the residual activity is 89% in [1]; 90% in test [2]; 103% in [3]; 98% in test [4]; 90% in test [5]; 101% in test [6]. In addition, the residual activity in test [7] stood at 102%; in test [8], 73%; in [9] it was 72%; in test [10] it was 10%; in [11] it was 0%; in test [12] it was 106%. Besides, in [13], the residual activity amounted to 96%.
